This passage reports log2 fold change results from the supplement of paper PMC10849652.

Holding throughout (assay): log2 fold change, soluble protein after heating vs DMSO (PISA); higher = thermal stabilisation; K562 cells, 10 uM, 30 min; active = over 0.2 and 3.5 SD of the protein, either way, in both replicates (recomputed)
Compound in assay [1]: COC1=CC=C(C=C1)CN2C=CC3=C2C=C(C=C3)C(=O)NO
The gist of the method:
(§1)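 Quantification of soluble protein used TMTpro 16plex LC-MS/MS, with channel sums equalised. Samples were the supernatant after 21,000xg for 90 min of pooled aliquots from K562 cells (2×10^6 cells/mL) treated with 10 μM compound for 30 min, heated for 3 min over 48°C-58°C, and extracted in PBS with 0.5% NP-40 at 4°C. Values, from duplicates, describe thermal stability against control samples on a log2 fold-change scale.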

Compound in assay [2]: CO[C@H]1C[C@@H]2CC[C@@H](C)[C@@](O)(O2)C(=O)C(=O)N2CCCC[C@H]2C(=O)O[C@H]([C@H](C)C[C@@H]2CC[C@H](n3cnnn3)[C@H](OC)C2)CC(=O)[C@H](C)/C=C(\C)[C@@H](O)[C@@H](OC)C(=O)[C@H](C)C[C@H](C)/C=C/C=C/C=C/1C [zotarolimus]
The method, boiled down: as §1

Compound in assay [3]: COc1cc(C(=O)O)ccc1NC(=O)[C@@H]1N[C@@H](CC(C)(C)C)[C@](C#N)(c2ccc(Cl)cc2F)[C@H]1c1cccc(Cl)c1F [idasanutlin]
The method, boiled down:
as §1

Compound in assay [4]: COc1cc(Nc2ncc3c(n2)-c2ccc(Cl)cc2C(c2c(F)cccc2OC)=NC3)ccc1C(=O)O [alisertib]
The method, boiled down:
as §1

Compound in assay [5]: COc1cc2nc(-c3cc(F)ccc3O)nc(N[C@@H]3CNC[C@H]3C(C)(C)O)c2cc1OC
The gist of the method: as §1

Compound in assay [6]: COc1cc2ncnc(Nc3ccc(F)c(Cl)c3)c2cc1OCCCN1CCOCC1 [gefitinib]
The gist of the method:
as §1

Compound in assay [7]: COc1cccc2cc(-c3nc([C@H]4CC[C@H](C(=O)O)CC4)n4ncnc(N)c34)[nH]c12
The gist of the method: as §1

Compound in assay [8]: CS(=O)(=O)CCNCc1ccc(-c2ccc3ncnc(Nc4ccc(OCc5cccc(F)c5)c(Cl)c4)c3c2)o1 [lapatinib]
The method, boiled down:
as §1

Compound in assay [9]: CS(=O)(=O)N1CCN(Cc2cc3nc(-c4cccc5[nH]ncc45)nc(N4CCOCC4)c3s2)CC1 [pictilisib]
The method, boiled down: as §1

Compound in assay [10]: CON(C)C(=O)N1N=C(c2cc(F)ccc2F)S[C@@]1(CCCN)c1ccccc1 [filanesib]
The gist of the method: as §1

The full data set covers some 7,900 targets. This sample favours those with a hit. About 0.6% of all pairs of compound and target were hits. Unmarked numbers belong to inactive results.

Chain of UniProt Q96GV9 (Q96GV9 whole entry, looked up): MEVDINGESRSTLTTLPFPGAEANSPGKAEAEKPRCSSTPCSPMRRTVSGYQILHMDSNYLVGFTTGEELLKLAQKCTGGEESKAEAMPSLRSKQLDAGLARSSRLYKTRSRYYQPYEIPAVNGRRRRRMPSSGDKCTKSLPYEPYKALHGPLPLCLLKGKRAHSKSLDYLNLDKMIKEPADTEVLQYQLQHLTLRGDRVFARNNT
Chain of UniProt Q14194 (Q14194 whole entry, looked up): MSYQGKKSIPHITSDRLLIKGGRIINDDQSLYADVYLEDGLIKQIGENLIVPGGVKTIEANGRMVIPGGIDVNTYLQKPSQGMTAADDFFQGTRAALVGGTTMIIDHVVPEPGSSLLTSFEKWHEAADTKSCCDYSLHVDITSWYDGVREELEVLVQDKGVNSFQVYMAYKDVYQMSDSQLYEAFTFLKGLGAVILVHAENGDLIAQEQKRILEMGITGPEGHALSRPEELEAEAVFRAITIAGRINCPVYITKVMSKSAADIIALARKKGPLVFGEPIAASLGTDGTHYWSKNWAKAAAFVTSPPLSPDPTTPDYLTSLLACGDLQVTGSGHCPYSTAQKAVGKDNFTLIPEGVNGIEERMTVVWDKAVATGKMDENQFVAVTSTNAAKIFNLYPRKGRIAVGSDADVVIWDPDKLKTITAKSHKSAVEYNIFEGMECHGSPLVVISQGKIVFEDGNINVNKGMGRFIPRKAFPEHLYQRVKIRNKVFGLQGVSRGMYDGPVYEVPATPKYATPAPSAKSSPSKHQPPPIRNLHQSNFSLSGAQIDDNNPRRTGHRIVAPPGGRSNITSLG
Chain of UniProt Q14677 (Q14677 whole entry, looked up): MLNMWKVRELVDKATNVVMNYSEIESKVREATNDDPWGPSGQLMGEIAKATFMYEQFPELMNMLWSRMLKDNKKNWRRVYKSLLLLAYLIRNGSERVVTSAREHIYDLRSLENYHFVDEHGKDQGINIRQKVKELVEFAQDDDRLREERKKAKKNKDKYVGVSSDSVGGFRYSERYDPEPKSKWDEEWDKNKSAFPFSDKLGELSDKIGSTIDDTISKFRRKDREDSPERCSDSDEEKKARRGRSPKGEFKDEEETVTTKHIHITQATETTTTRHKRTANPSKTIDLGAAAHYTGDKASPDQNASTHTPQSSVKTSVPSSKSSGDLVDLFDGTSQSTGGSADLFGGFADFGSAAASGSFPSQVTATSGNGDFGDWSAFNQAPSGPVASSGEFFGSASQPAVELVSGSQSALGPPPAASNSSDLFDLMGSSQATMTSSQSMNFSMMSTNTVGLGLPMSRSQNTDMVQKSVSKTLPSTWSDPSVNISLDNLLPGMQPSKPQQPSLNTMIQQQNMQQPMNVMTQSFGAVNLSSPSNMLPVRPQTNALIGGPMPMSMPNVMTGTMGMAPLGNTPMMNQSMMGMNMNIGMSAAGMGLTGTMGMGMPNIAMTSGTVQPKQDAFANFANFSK
Chain of UniProt Q15417 (Q15417 whole entry, looked up): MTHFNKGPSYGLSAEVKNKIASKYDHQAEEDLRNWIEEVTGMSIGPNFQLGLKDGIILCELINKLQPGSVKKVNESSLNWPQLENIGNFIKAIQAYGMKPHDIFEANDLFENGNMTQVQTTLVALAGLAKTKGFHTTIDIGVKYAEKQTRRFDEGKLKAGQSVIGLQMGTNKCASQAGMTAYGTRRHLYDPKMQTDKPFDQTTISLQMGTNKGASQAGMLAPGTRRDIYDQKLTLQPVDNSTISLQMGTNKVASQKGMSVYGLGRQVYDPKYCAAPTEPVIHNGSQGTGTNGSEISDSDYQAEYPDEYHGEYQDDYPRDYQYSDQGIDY
Chain of UniProt P34810 (P34810 whole entry, looked up): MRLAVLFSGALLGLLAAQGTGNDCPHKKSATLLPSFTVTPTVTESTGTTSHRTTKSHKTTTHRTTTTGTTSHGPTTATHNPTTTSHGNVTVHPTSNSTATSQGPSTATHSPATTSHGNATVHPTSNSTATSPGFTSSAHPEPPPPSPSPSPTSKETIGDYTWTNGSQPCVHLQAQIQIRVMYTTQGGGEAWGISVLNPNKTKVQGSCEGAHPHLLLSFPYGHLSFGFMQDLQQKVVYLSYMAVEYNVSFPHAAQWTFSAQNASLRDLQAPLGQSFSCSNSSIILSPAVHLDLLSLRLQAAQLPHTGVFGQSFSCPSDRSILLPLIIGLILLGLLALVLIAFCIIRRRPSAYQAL
Chain of UniProt O60583 (O60583 whole entry, looked up): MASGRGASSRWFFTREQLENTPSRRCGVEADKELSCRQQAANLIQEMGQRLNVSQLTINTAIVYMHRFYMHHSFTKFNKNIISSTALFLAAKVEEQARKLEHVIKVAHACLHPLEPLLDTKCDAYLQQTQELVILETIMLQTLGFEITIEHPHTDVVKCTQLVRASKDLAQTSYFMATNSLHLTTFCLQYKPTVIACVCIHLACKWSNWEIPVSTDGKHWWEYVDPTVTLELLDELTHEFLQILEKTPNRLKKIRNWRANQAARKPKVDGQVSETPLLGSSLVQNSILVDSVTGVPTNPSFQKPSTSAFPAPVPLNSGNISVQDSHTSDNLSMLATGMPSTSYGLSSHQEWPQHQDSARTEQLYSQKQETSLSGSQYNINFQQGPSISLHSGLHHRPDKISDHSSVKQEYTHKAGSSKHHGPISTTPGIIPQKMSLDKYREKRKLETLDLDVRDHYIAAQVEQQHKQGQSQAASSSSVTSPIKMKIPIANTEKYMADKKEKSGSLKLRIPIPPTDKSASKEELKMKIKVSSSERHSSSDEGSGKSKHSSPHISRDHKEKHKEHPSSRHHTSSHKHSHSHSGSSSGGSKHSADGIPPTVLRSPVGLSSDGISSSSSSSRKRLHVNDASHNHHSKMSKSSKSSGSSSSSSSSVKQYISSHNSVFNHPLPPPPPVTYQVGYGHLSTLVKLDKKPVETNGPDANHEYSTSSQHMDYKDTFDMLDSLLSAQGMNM
Chain of UniProt Q96F85 (Q96F85 whole entry, looked up): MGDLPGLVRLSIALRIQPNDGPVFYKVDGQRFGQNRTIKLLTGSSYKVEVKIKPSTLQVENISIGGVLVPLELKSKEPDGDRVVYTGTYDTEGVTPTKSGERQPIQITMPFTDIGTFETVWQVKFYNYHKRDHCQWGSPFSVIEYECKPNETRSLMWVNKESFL
Chain of UniProt Q70SY1 (Q70SY1 whole entry, looked up): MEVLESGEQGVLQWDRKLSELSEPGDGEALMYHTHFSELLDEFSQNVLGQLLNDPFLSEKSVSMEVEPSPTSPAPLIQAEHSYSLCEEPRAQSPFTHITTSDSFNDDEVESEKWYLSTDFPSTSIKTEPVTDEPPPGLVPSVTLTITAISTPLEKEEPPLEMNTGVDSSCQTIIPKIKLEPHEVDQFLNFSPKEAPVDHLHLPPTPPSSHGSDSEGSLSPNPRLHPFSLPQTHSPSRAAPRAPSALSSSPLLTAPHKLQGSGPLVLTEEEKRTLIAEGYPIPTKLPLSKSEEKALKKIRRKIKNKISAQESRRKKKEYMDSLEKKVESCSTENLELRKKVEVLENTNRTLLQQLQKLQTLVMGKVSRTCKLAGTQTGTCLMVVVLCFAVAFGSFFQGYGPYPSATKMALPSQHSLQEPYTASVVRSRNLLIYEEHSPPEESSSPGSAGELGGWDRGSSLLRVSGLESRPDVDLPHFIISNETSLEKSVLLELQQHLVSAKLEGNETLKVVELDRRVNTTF
Chain of UniProt Q5T655 (Q5T655 whole entry, looked up): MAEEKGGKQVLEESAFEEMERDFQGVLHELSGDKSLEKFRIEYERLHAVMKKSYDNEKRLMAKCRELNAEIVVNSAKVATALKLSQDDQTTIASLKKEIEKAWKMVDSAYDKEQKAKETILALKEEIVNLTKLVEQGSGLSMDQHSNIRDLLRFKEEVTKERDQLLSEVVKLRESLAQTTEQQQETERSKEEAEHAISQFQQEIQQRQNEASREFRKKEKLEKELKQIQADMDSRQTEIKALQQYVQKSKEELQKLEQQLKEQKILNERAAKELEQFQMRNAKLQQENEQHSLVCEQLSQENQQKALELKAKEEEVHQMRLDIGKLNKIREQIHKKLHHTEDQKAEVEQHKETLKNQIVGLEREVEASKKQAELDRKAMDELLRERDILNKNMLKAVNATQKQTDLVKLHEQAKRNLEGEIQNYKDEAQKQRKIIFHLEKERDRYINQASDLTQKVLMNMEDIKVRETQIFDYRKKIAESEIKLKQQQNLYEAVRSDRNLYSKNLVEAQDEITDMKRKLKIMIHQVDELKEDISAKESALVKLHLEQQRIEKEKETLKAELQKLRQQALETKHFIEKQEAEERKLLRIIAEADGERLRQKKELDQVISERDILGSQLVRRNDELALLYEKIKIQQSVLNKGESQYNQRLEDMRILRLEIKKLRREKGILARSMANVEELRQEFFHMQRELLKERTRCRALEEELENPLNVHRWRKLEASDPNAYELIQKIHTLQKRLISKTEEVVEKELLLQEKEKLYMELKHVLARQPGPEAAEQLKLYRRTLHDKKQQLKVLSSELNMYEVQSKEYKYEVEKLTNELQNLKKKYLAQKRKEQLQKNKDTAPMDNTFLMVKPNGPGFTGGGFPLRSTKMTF
Chain of UniProt P30281 (P30281 whole entry, looked up): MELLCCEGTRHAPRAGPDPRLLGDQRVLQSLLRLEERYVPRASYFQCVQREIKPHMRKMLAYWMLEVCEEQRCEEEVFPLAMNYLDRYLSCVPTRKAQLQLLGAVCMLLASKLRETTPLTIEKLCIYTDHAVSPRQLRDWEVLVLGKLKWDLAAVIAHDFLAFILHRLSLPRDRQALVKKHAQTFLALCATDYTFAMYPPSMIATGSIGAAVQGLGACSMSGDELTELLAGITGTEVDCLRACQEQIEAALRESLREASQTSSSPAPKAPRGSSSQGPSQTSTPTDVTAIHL
Chain of UniProt P51911 (P51911 whole entry, looked up): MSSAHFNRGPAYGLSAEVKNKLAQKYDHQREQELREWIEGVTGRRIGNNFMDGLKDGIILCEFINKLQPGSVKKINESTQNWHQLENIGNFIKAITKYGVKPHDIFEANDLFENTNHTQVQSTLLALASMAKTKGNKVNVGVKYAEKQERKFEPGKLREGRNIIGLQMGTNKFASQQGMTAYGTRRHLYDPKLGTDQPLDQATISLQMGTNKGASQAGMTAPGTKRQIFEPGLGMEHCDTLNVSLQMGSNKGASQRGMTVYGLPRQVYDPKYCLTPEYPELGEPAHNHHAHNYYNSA

For the target CNOT4 isoform 9 (UniProt O95628), the log2 fold change was -0.018 in assay [1]; -0.373 (active) in assay [2]; -0.334 (active) in [3]; 0.018 in assay [4]; 0.106 in [5]; 0.053 in [6]. The log2 fold change in [7] is 0.019; in assay [8], -0.083; in [9] it was 0.045.
For the target C5orf30 (UniProt Q96GV9), the log2 fold change is 0.022 in [3], -0.094 in assay [5] and -0.21 in assay [8].
Turning to CRMP1 isoform 2 (UniProt Q14194), the log2 fold change in [10] was 0.067; in [2] it was -0.045; in assay [3], 0.172; in assay [6], -0.407; in assay [9], 0.107.
In the case of CCNL1 (UniProt Q9UK58), the log2 fold change in [4] was 0.119; in [7] it was 0.167.
As to CCNDBP1 (UniProt O95273), the log2 fold change in assay [10] was 0.016; in [2] it was -0.102; in [3], 0.063; in assay [4] it was -0.012; in assay [6] it was -0.33 (active); in assay [7], 0.125. The log2 fold change in assay [9] was 0.009.
Take CNN1 (UniProt P51911): the log2 fold change in assay [10] is -0.051; in [2], 0.047; in assay [3], -0.048; in assay [4], -0.055; in assay [5], 0.182; in assay [6], -0.14. Further, the log2 fold change in assay [7] was 0.059; in assay [8], -0.068; in assay [9], 0.172.
Take CORO2A (UniProt Q92828): the log2 fold change in assay [10] was -0.035; in assay [2], -0.049; in [3], -0.071; in assay [4], 0.035; in assay [5] it was -0.057; in assay [6] it was -0.097. Besides, the results for the log2 fold change in [7], in [8] and in assay [9] were -0.02, -0.011 and -0.11, respectively.
On to CDK19 (UniProt Q9BWU1), for which the log2 fold change in assay [10] was 0.154; in [2] it was -0.069; in assay [3], -0.161; in assay [4], 0.234; in assay [5], 0.138; in [6], -0.095. Also, the log2 fold change is -0.045 in [7], -0.192 in assay [8] and 0.073 in assay [9].
In the case of CD68 (UniProt P34810), the log2 fold change in assay [10] is 0.05; in assay [4] it was -0.126; in assay [7] it was -0.025.
Regarding CRTC3 (UniProt Q6UUV7), the log2 fold change in [10] is 0.015; in assay [2] it was -0.059; in assay [4], 0.202; in assay [5] it was -0.86 (active); in assay [7] it was -0.107; in assay [8] it was 0.078.
In the case of CARD9 (UniProt Q9H257), the results for the log2 fold change in assay [1] and in assay [3] were -0.062 and 0.169, respectively.
With CEBPZOS (UniProt A8MTT3), the log2 fold change in [1] is 0.111; in assay [3] it was -0.021; in assay [4] it was -0.014; in assay [5], -0.085; in [6], 0.004; in [7], 0.098. In addition, the values for the log2 fold change in assay [8] and in [9] were -0.037 and -0.045, respectively.
On to CFAP47 (UniProt Q6ZTR5), for which the values for the log2 fold change in [3], in assay [5] and in assay [8] were -0.496, 0.031 and -0.106, respectively.
Consider CNN3 (UniProt Q15417), for which the log2 fold change was -0.006 in assay [10]; 0.005 in assay [2]; -0.04 in [3]; -0.031 in assay [4]; 0.111 in [5]; 0.026 in assay [6]. The log2 fold change in assay [7] was -0.026; in assay [8], -0.032; in assay [9], 0.04.
CNRIP1 (UniProt Q96F85): the log2 fold change in [4] was 0.075; in assay [5], 0.282; in assay [6], 0.002; in [7], -0.223; in [8], 0.054.
In the case of CREB3L2 (UniProt Q70SY1), the log2 fold change in assay [1] was 0.584; in assay [2], 0.042; in assay [3], 0.045; in assay [4], -0.022; in [6] it was -0.154; in [7], 0.176.
Consider CCDC187, A0A1W2PQX5, for which the figures for the log2 fold change in assay [3], in assay [6] and in assay [9] were -0.051, -0.312 and 0.191, respectively.
Regarding CCNT2 (UniProt O60583), the log2 fold change in [10] was 0.102; in [3], 0.143; in assay [4], 0.039; in assay [5] it was -0.291; in [6] it was 0.163; in assay [7] it was -0.131. For the same target, the values for the log2 fold change in [8] and in [9] were 0.085 and 0.121, respectively.
In the case of CLPTM1L (UniProt G5E9Z2), the log2 fold change is -0.235 in assay [10]; -0.101 in assay [2]; -0.446 in [3]; -0.199 in [4]; -0.142 in assay [6]; 0.099 in [7].
For the target CDK2AP2 (UniProt O75956), the log2 fold change in [1] is 0.078; in [2] it was -0.022; in [3] it was -0.043; in assay [4], -0.019; in assay [6], -0.009; in assay [7], -0.11.
As to CASK (UniProt O14936), the log2 fold change in assay [1] was 0.046; in assay [3] it was -0.031.
Consider CLINT1 (UniProt Q14677), for which the log2 fold change in assay [1] was -0.371; in [2], 0.263; in assay [3] it was -0.012; in [4], -0.137; in [6], 0.077; in assay [7], -0.055.
CLCN5 isoform 2 (UniProt P51795): the log2 fold change in assay [1] is -0.011; in assay [2] it was -0.004; in [6] it was 0.011.
Regarding CCND3 (UniProt P30281), the log2 fold change in assay [2] is -0.035; in assay [3] it was -0.036; in assay [4] it was -0.043; in assay [5], -0.276; in assay [7] it was 0.012; in assay [8], 0.083. In addition, the log2 fold change in assay [9] is 0.03.
CFAP58 (UniProt Q5T655): the log2 fold change is -0.156 in assay [4]; 0 in [5]; 0.032 in assay [7]; 0.001 in assay [8]; 0.122 in assay [9].
